Our source for the TR-FRET ratio values is PubChem BioAssay AID1049 (The Scripps Research Institute Molecular Screening Center, 2008).

Out of some 200,000 compounds screened, about 780 (0.39%) were called active. Cut-off read from the data, not from the text of the source: active = TR-FRET ratio above about 2000; inactive = the rest. The sample as a whole holds a higher share of actives than the screen did.

The test can be described thus: TR-FRET signal artefacts, primary screen, artefact control for PPARgamma SRC-2 agonist project, biochemical (AID 1049). Conditions: TR-FRET artefact counter-screen; at 8 µM; active compounds read high.
On to `N#Cc1ccc(-c2ccc(F)cc2)nc1Sc1ccccc1`, for which the TR-FRET ratio is 1500 (inactive).

With `Cn1c(=O)cc(SCC(=O)N2CCCC2)c2cc(Cl)ccc21`, the TR-FRET ratio was 2940 (active).

In the case of `COc1cc(/C=C/C(=O)OCC(=O)NC(=O)NCc2ccccc2)ccc1OCC#N`, the TR-FRET ratio is 1430 (inactive).

With `CC(C)OCCCNC(=S)N1CCC(C(=O)c2ccc3c(c2)OCCO3)CC1`, the TR-FRET ratio was 1610 (inactive).

For the compound `COc1ccc(C2CC(c3ccccc3)=NN2C(=O)COC(=O)COc2ccccc2)cc1` (configuration not stated), the TR-FRET ratio was 1620 (inactive).

`O=C(Nc1cccc(CCc2ccccn2)c1)c1ccc(Cl)cc1`: the TR-FRET ratio is 1410 (inactive).

With `Cc1ccc(NC(=O)COc2ccc(-n3ccnc3)cc2)cc1Cl`, the TR-FRET ratio is 1510 (inactive).

For `NC(=NC(=O)c1ccccc1)N1CCOCC1`, the TR-FRET ratio is 1360 (inactive).

On to `Cc1nn(CC#N)c(=O)n1N(C)c1ncc(C(F)(F)F)cc1Cl`, for which the TR-FRET ratio was 1490 (inactive).

As to `COc1cc(OC)cc(C(=O)Nc2ccc(-c3nc4ccccc4o3)c(O)c2)c1`, the TR-FRET ratio is 2300 (active).

On to `COc1cc(C2C(C(=O)c3ccc(C)o3)=C(O)C(=O)N2Cc2cccnc2)ccc1O` (configuration not stated), for which the TR-FRET ratio is 1570 (inactive).

With `CCC(c1nnnn1C1CCCC1)N(Cc1cccs1)Cc1cc2cccc(C)c2[nH]c1=O` (configuration not stated), the TR-FRET ratio is 1590 (inactive).

For `O=C(NCc1ccco1)c1cc2sccc2n1Cc1ccc(F)cc1`, the TR-FRET ratio was 1520 (inactive).

For `CNc1nccc(-c2ccc(Cl)cc2)c1C#N`, the TR-FRET ratio was 1580 (inactive).

On to `CCN(CCn1cccn1)Cc1nc(-c2ccc(C(=O)OC)cc2)no1`, for which the TR-FRET ratio is 1990 (active).

For the compound `CCOC(=O)c1sc(NC(=O)CSc2n[nH]c(CC)n2)nc1C`, the TR-FRET ratio was 1730 (inactive).

For the compound `CCOc1ccc(CCNC(=O)CSc2cc(=O)n(C)c3ccc(Cl)cc23)cc1OCC`, the TR-FRET ratio was 1900 (inactive).

Consider `CC(C)(C)NC(=O)C(=O)NN=C1CCCCCCC1`, for which the TR-FRET ratio was 1240 (inactive).

For `COc1ccc(NC(=O)CSc2nc(C)cs2)cc1`, the TR-FRET ratio is 1520 (inactive).

`O=C(O)Cc1sc(-c2ccccc2)nc1-c1cccs1`: the TR-FRET ratio was 2400 (active).

Take `Cc1cc(C)nc(/N=C2\NC(=O)CC(C(=O)O)N2c2ccc(Cl)cc2Cl)n1` (configuration not stated): the TR-FRET ratio was 1590 (inactive).

For the compound `Nc1c(NCCc2ccccc2)c2ccccc2oc1=O`, the TR-FRET ratio is 1500 (inactive).

For `COc1cccc(NC(=S)N(Cc2ccc(C)cc2)Cc2ccccn2)c1`, the TR-FRET ratio was 1700 (inactive).

`CC(C)NC(=O)CSc1ccccc1C(=O)NCc1ccc2c(c1)OCO2`: the TR-FRET ratio is 1420 (inactive).

In the case of `CCOC(=O)C1CCN(C(=O)Cn2cc(C#N)c3ccccc32)CC1`, the TR-FRET ratio is 1470 (inactive).

Regarding `c1ccc(CSc2ncnc3c2sc2nc(N4CCOCC4)c4c(c23)CCCC4)cc1`, the TR-FRET ratio was 2910 (active).

As for `COc1cccc(NC(=O)CN(C)C(C)C(=O)Nc2ccc(C#N)cc2)c1` (configuration not stated), the TR-FRET ratio was 1560 (inactive).

As for `CC(=O)c1ccc(S(=O)(=O)N2CCN(c3nc4c(C)c(C)ccc4cc3C#N)CC2)cc1`, the TR-FRET ratio was 2950 (active).

With `Cc1cc(Cl)ccc1OCCCC(=O)NCc1ccccn1`, the TR-FRET ratio is 1540 (inactive).

For `O=C(O)Cc1sc(-c2ccc(C(=O)O)cc2)nc1-c1ccccc1`, the TR-FRET ratio is 1800 (inactive).

Turning to `O=C(c1ccc2ccccc2n1)N1CCN(c2ccccc2Cl)CC1`, the TR-FRET ratio was 1700 (inactive).

`CCN1CCC2(CCN(Cc3cn[nH]c3-c3ccc(OC)c(F)c3)C2)C1` (configuration not stated): the TR-FRET ratio was 1730 (inactive).

Take `N#CC1(NC(=O)COc2ccc3oc4ccccc4c3c2)CCCCC1`: the TR-FRET ratio was 1590 (inactive).

`CC(NC(=O)COC(=O)c1cc(=O)[nH]c2ccccc12)c1ccccc1` (configuration not stated): the TR-FRET ratio is 1810 (inactive).

In the case of `Cc1ccc(C)c(-n2cc(CN3CCN(C(=O)c4ncn[nH]4)CC3)c(-c3ccccc3)n2)c1`, the TR-FRET ratio is 1390 (inactive).

Take `CCCCN(C(=O)c1ccc(OC(F)(F)F)cc1)c1c(N)n(CCC)c(=O)[nH]c1=O`: the TR-FRET ratio was 1420 (inactive).

For the compound `Cc1nc2ccccc2n1CC(=O)N/N=C/c1cccnc1`, the TR-FRET ratio was 1640 (inactive).

As for `Cc1cccc(N2CCN(C(=O)c3cccc(S(=O)(=O)N4CCc5ccccc5C4)c3)CC2C)c1` (configuration not stated), the TR-FRET ratio was 1420 (inactive).

Regarding `COc1ccc(Cl)cc1C(=O)NCc1cn(C)nc1C`, the TR-FRET ratio was 1670 (inactive).

As for `Cc1ccc(C(=O)O)cc1N1C(=O)CCCC1=O`, the TR-FRET ratio is 1430 (inactive).

For `O=C(Oc1ccccc1)Oc1ccc2c(c1)oc(=O)c1ccccc12`, the TR-FRET ratio was 2370 (active).

In the case of `CC1Cc2ccccc2N1C(=O)c1cc2sccc2n1Cc1ccccc1` (configuration not stated), the TR-FRET ratio is 1970 (active).

As for `COc1ccc(Cc2nnc(NC(=O)Cc3cccs3)s2)cc1`, the TR-FRET ratio is 1330 (inactive).

For the compound `CCCOc1ccc(N/C=C/C(=O)C(C)(C)C)cc1`, the TR-FRET ratio is 1530 (inactive).

For the compound `O=C(Nc1cccc(O)c1)c1ccc(C(=O)c2ccccc2)o1`, the TR-FRET ratio is 1480 (inactive).

Take `COc1ccc(OC)c(Cc2nnc(CCC(=O)NC3CCCC3)o2)c1`: the TR-FRET ratio is 1590 (inactive).

Consider `CC(=O)Nc1ccc(S(=O)(=O)Oc2ccc(/C=N/N=C3/NC(=O)C(CC(=O)O)S3)cc2)cc1` (configuration not stated), for which the TR-FRET ratio was 1610 (inactive).

As for `CC(O)c1cccc(NC(=O)Cc2cccc3ccccc23)c1` (configuration not stated), the TR-FRET ratio was 1490 (inactive).

For `Cc1cc([N+](=O)[O-])nn1CCCC(=O)Nc1cccnc1Cl`, the TR-FRET ratio is 1580 (inactive).

In the case of `O=C(c1cc2sccc2n1Cc1ccc(F)cc1)N1CCc2ccccc21`, the TR-FRET ratio is 2950 (active).

`CC(=O)c1ccc(-n2nnnc2SCC(=O)N2CCN(C(=O)c3ccco3)CC2)cc1`: the TR-FRET ratio was 1580 (inactive).

With `CCc1nnc(NS(=O)(=O)c2ccc(N=Cc3c(C)[nH]n(-c4ccc(C)cc4)c3=O)cc2)s1`, the TR-FRET ratio is 1630 (inactive).

On to `O=S(=O)(/N=C(/Nc1ccccc1)c1ccccc1)c1cccs1`, for which the TR-FRET ratio is 1640 (inactive).

On to `COc1ccc(C2=NN(c3nc4ccccc4s3)C(=O)C2)cc1`, for which the TR-FRET ratio is 1550 (inactive).

Take `CC(=O)c1cccc(CN2CCC(CO)(Cc3ccccc3)CC2)c1`: the TR-FRET ratio was 1590 (inactive).

For `COc1cccc(NC(=O)c2ccc3c(SCC(=O)O)c4c(nc3c2)CCCC4)c1`, the TR-FRET ratio is 1460 (inactive).

As for `C/C(=N\N1CCN(Cc2ccc(C)cc2)CC1)c1ccco1`, the TR-FRET ratio was 1400 (inactive).

For `COc1cc(/C=N/N=C(\N)c2nonc2N)cc(OC)c1OC`, the TR-FRET ratio was 1490 (inactive).

As for `CCN(CC)S(=O)(=O)c1ccc(N(C)Cc2cccc(OC)c2OC)nc1`, the TR-FRET ratio was 1770 (inactive).

In the case of `CCn1c(=O)cc(SCC(=O)NCc2ccc3c(c2)OCO3)c2ccccc21`, the TR-FRET ratio is 2130 (active).

Turning to `N#Cc1c(-c2ccc(Cl)cc2)c2c([nH]c1=S)CCCC2`, the TR-FRET ratio was 2030 (active).

Consider `O=C(COC(=O)c1c2c(nc3ccccc13)CCCC2)c1ccc(Br)s1`, for which the TR-FRET ratio was 2060 (active).

For the compound `COc1cc(C=O)c(Br)cc1OCC(=O)NCc1ccccc1`, the TR-FRET ratio was 1530 (inactive).

As to `O=C(c1ccncc1)c1ccc([N+](=O)[O-])cc1`, the TR-FRET ratio was 1700 (inactive).

Regarding `CC(C)(C)N(CC#CCC(O)(c1ccccc1)C1CCCC1)CCO` (configuration not stated), the TR-FRET ratio was 1230 (inactive).

As to `CCOC(=O)N1CCC(NC(=O)COc2cc(=O)n(C)c3ccccc23)CC1`, the TR-FRET ratio is 1480 (inactive).

Take `O=C(COC(=O)c1c2c(nc3ccccc13)/C(=C\c1cccs1)CCC2)Nc1ccccc1Cl`: the TR-FRET ratio was 1590 (inactive).

With `Cc1ccccc1-c1n[nH]c(=S)n1/N=C/c1ccc(-c2ccccc2Br)o1`, the TR-FRET ratio was 2460 (active).

For the compound `Cc1ccccc1N1C(=O)C(Oc2ccc(Cl)cc2)C1CNCC1CCCO1` (configuration not stated), the TR-FRET ratio is 1310 (inactive).

On to `COc1ccccc1C1/C(=C(/O)c2ccc(C)cc2)C(=O)C(=O)N1Cc1ccco1` (configuration not stated), for which the TR-FRET ratio was 1510 (inactive).

As for `CC(C)OCCCNC(=O)c1ccc(C2SCC(=O)N2Cc2ccco2)cc1` (configuration not stated), the TR-FRET ratio was 1510 (inactive).

For the compound `Cc1cc2ccccc2n1CCC(=O)O`, the TR-FRET ratio was 1790 (inactive).

With `Cc1ccc2nc(-c3cccc(Br)c3)cc(C(=O)Nn3cnnc3)c2c1`, the TR-FRET ratio is 1400 (inactive).

With `CCN=C1S/C(=C\c2cc(Br)ccc2OCC(=O)OCC)C(=O)N1CC`, the TR-FRET ratio is 1500 (inactive).

For `Cc1ccc2[nH]c(=O)c(CN(CC3COCCO3)C(=O)Nc3ccccc3C)cc2c1` (configuration not stated), the TR-FRET ratio was 1560 (inactive).

Turning to `COc1ccc(NC(=O)COC(=O)c2ccc(NS(=O)(=O)/C=C/c3ccccc3)cc2)cc1`, the TR-FRET ratio was 1720 (inactive).

Take `Cc1ccc(C)c(Cn2cnc3c(oc4ccccc43)c2=O)c1`: the TR-FRET ratio is 1620 (inactive).

With `COCCNC(=S)N/N=C/c1c(C)[nH]c2ccccc12`, the TR-FRET ratio is 1410 (inactive).

Consider `CN(C)c1ccnc(Oc2ccc(F)cc2)c1C#N`, for which the TR-FRET ratio is 1800 (inactive).

Consider `Cc1ccccc1N1CCN(CCCOc2ccc3c(C)cc(=O)oc3c2)CC1`, for which the TR-FRET ratio was 1510 (inactive).

For `COc1cc(SC#N)ccc1N=Cc1c(C)[nH]n(-c2ccc(C)cc2)c1=O`, the TR-FRET ratio is 1980 (active).

Turning to `CCOC(=O)N/N=C/c1cccnc1`, the TR-FRET ratio was 1680 (inactive).

With `COc1ccc(-n2c(O)c(C=NCC(c3ccco3)N3CCCC3)c3ccccc3c2=O)cc1OC` (configuration not stated), the TR-FRET ratio is 1590 (inactive).

Consider `Cc1ccc(S(=O)(=O)Nc2nc3ccccc3s2)cc1[N+](=O)[O-]`, for which the TR-FRET ratio is 1360 (inactive).

For `COc1cc2c(cc1O)C(SC)=NC(C)(C)C2`, the TR-FRET ratio is 1660 (inactive).

On to `COC(=O)CSc1nccc(-c2cccs2)n1`, for which the TR-FRET ratio was 1880 (inactive).

Consider `COc1ccc2c(Cl)c(C(=O)NCc3ccco3)sc2c1`, for which the TR-FRET ratio was 1570 (inactive).

`Cn1c(=O)cc(SCC(=O)N2CCN(C(=O)c3ccco3)CC2)c2ccccc21`: the TR-FRET ratio is 2320 (active).

On to `Cc1ccc(CN(Cc2cccnc2)C(=S)Nc2cccc(Cl)c2C)cc1`, for which the TR-FRET ratio was 1420 (inactive).

For the compound `CC(=O)c1sc2nc(SCC(=O)N3CCCCC3)[nH]c(=O)c2c1C`, the TR-FRET ratio is 1990 (active).

On to `O=C(N1CCCCC1)N1CCN(C(=O)N2CCCCC2)CC1`, for which the TR-FRET ratio was 1520 (inactive).

As to `C/C(CC(=O)NC(C)(C)C)=N\NC(=O)c1ccco1`, the TR-FRET ratio was 1540 (inactive).

Consider `Cc1cccc2cc(CN(Cc3ccc4c(c3)OCO4)Cc3nnnn3C3CCCC3)c(=O)[nH]c12`, for which the TR-FRET ratio is 2020 (active).

In the case of `Cc1cc(C)c2nc(N3CCCC3)c(C#N)cc2c1`, the TR-FRET ratio is 1740 (inactive).

Consider `Cc1ccc(CNC(=O)COc2ccc3c(c2)CCC3)cc1`, for which the TR-FRET ratio was 1560 (inactive).

Take `CCCn1c(N)c(C(=O)CSc2nc3ccccc3c(=O)n2-c2ccc(OC)cc2)c(=O)[nH]c1=O`: the TR-FRET ratio was 1480 (inactive).

Turning to `COC(=O)C(C)NC(=O)COc1ccc2ccccc2c1` (configuration not stated), the TR-FRET ratio is 1440 (inactive).
